68 compounds from PubChem BioAssay AID686978 (National Center for Advancing Translational Sciences (NCATS), 2013) can be followed below.

Where “and” joins values, the source holds several entries; their conditions need not be identical. Equal values may be shown once. Hit rate of the full screen: of about 420,000 compounds, about 64,000 (15%) were called active. About 27% were inconclusive and are not listed. The call rests on the fitted dose curve; in most records, active means well fitted inhibition curve with a large enough effect; inconclusive means small, poorly fitted or top-dose-only effect; inactive means flat fitted curve, though single readings scatter. Only a sample is shown. A call without a number means that no potency is given here.
Potency means the concentration at half of the fitted maximal effect.

This assay in a line: qHTS for Inhibitors of human tyrosyl-DNA phosphodiesterase 1 (TDP1): qHTS in cells in absence of CPT. Further: nearly all actives have a fitted effect of over 55% in size. As to conditions: DT40 Tdp1-/- hTDP1 cells, no CPT, ATP luminescence, 48 h; activity change, negative = growth inhibition: at 46.2 µM (top of the series). In outline: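 Camptothecin absent (DMSO only). Human TDP1-complemented DT40 knockout cells, 400 cells/well, 37 °C for minimum 48 hr; ATP measured via CellTiter-Glo, 30 min dark incubation, luminescence.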
In general terms: In qHTS, concentration-response curves come from the screen itself.
As to `CCc1nc2c(OCC(=O)C(C)(C)C)cccn2c1N(C)C(=O)c1ccccc1F`, the Potency entry is “inactive”.

For `CCc1ccc(N2CC(C(=O)NC3=NCCS3)CC2=O)cc1` (stereo not drawn), the Potency result was “inactive”.

Take `O=C(CSc1nc2ccccc2[nH]1)N/N=C/C=C\c1ccccc1[N+](=O)[O-]`: the Potency was 20.6 µM (active).

Regarding `CCc1nnc(NC(=O)C2CCN(C(=O)c3ccccc3C)CC2)s1`, the Potency entry was “inactive”.

Take `Cn1c(=O)oc2cc(S(=O)(=O)CCC(=O)NCCc3ccc(Cl)cc3)ccc21`: the Potency result was “inactive”.

Consider `COc1ccccc1CNc1ncncc1-c1cccnc1`, for which the Potency result is “inactive”.

For `CCC1(C)Cc2c(sc3[nH]c(=S)n(Cc4ccccc4)c(=O)c23)CO1` (stereo not drawn), the Potency is 18.4 µM (active).

In the case of `O=C(O)COCC(=O)NCc1csc2ccc(Cl)cc12`, the Potency result is “inactive”.

For `CCCCOCCCNC(=O)c1ccccc1OCC`, the Potency result was “inactive”.

Turning to `O=C(Cn1cnc2ccccc2c1=O)NCC1COc2ccccc2O1` (stereo not drawn), the Potency entry was “inactive”.

With `OC(COCc1ccco1)CN1CCN(c2ccccc2)CC1` (stereo not drawn), the Potency entry was “inactive”.

As for `CC(C)c1nnc(NC(=O)CCC(=O)N2CCN(c3cccc(Cl)c3)CC2)s1`, the Potency entry is “inactive”.

For `O=c1ccc2c(-c3ccccc3S(=O)(=O)O)c3ccc(O)c(O)c3oc-2c1O`, the Potency was 11.6 µM (active).

As to `COc1ccccc1C(C)NC(=O)Cc1ccsc1` (stereo not drawn), the Potency entry is “inactive”.

Take `Brc1ccc(CN2CC[C@H]3C=CCc4cccc(c43)C2)cc1`: the Potency was 15.8 µM (active) and 20.6 µM (active).

In the case of `COc1cccc(N(CC(=O)NC2CCCC2)C(=O)CCCC(=O)Nc2ccccn2)c1`, the Potency result is “inactive”.

In the case of `CCCCNC(=O)N1CCCC(N(C)CCc2ccc(OC)c(OC)c2)C1` (stereo not drawn), the Potency result was “inactive”.

In the case of `COc1ccc(S(=O)(=O)NCC(=O)NC2CC2)cc1OC`, the Potency result is “inactive”.

For `O=C1CSC2=NCN(c3ccccc3)CN12`, the Potency entry is “inactive”.

As for `C=CCN(CC=C)S(=O)(=O)c1ccc(C(=O)Nc2nc3c(s2)CCc2ccccc2-3)cc1`, the Potency was 10.3 µM (active).

Take `CCCOC(=O)c1c(NC(=O)c2cc3nc(-c4ccc(OC)cc4)cc(C(F)(F)F)n3n2)sc2c1CCCC2`: the Potency entry was “inactive”.

`CCc1ccc(CNC(=O)C2CCN(c3nnc(C)c4c(C)n(-c5ccc(C)cc5)nc34)CC2)cc1`: the Potency is 5.17 µM (active).

For the compound `CC(NC(=O)c1ccc(S(=O)(=O)Nc2ccccc2)cc1)c1ccc(S(N)(=O)=O)cc1` (stereo not drawn), the Potency entry was “inactive”.

For `NC(=O)c1ccsc1NC(=O)c1ccco1`, the Potency result is “inactive”.

Take `O=C1OCCN1C(=O)[C@H]1[C@H](c2ccccc2)C(c2ccc(F)cc2)=NN1c1ccccc1`: the Potency entry is “inactive”.

For the compound `COc1ncnc2c1ncn2CCCNCCN1CCOCC1`, the Potency result was “inactive”.

For the compound `Cc1ccc(S(=O)(=O)NCCCn2ccnc2)cc1C(=O)NC(C)C`, the Potency result was “inactive”.

Take `COC(=O)C(C)n1cnc2c(nnn2-c2ccc(F)cc2)c1=O` (stereo not drawn): the Potency result is “inactive”.

On to `COc1ccc(NC(=O)CC(NC(C)c2ccccc2)C(=O)O)cc1` (stereo not drawn), for which the Potency result is “inactive”.

Turning to `COc1ccc(NC(=O)C2CCCN(S(=O)(=O)c3cccc4nonc34)C2)cc1Cl` (stereo not drawn), the Potency entry is “inactive”.

As for `CSc1ccc(CNC(=O)C2(C)CCCN2C)cc1` (stereo not drawn), the Potency entry is “inactive”.

Take `CN1CCN(C(=O)CCc2nc(-c3ccc(Cl)cc3)no2)CC1`: the Potency result is “inactive”.

Regarding `O=C(O)/C=C/c1ccc2c(c1)OCCO2`, the Potency result was “inactive”.

Take `COc1ccccc1-n1c(CNC(=O)c2ccccc2)nnc1SCC(=O)Nc1nnc(C)s1`: the Potency entry was “inactive”.

Consider `CC(C)(C)C(=O)Nc1ccc(-c2cn3cccnc3n2)cc1`, for which the Potency entry was “inactive”.

As for `CCCNC(=S)N1CCC(NC(=O)c2ccc(OC)cc2)CC1`, the Potency entry is “inactive”.

For `O=C(Nc1ccccc1)c1nnsc1S(=O)(=O)c1ccc(Cl)cc1`, the Potency is 2.59 µM (active).

On to `CCN(CC(=O)Nc1ccc(NC(C)=O)cc1)C(=O)C1CC(=O)N(Cc2ccc(C)cc2)C1` (stereo not drawn), for which the Potency entry was “inactive”.

`O=C1CCC/C=C\C[C@@H](CC(=O)N(CCO)Cc2ccccc2)C(=O)NCCO1`: the Potency entry is “inactive”.

As to `CC1(C)CC(=O)C(C=NCCC2=CCCCC2)=C(O)C1`, the Potency result is “inactive”.

With `CCNC(=O)N1c2ccccc2Sc2ccccc21`, the Potency entry is “inactive”.

Take `CCOC(=O)c1[nH]c2c(c1-c1ccccc1)C(=O)CC(c1ccc(Cl)cc1)C2` (stereo not drawn): the Potency entry was “inactive”.

As to `Cc1cc(/C=N/Nc2ccc([N+](=O)[O-])cn2)c(C)n1-c1cccc(C(=O)O)c1`, the Potency entry was “inactive”.

As to `COc1cc(N2C(=O)CC3(CCCC3)CC2=O)cc(OC)c1OC`, the Potency entry was “inactive”.

On to `CCCCC(=O)N1CC2(C)CN(C(=O)CCCC)CC(C)(C1)C2=O`, for which the Potency entry was “inactive”.

As to `CN(C)C(=O)c1cccc(-c2cnc3c(NC=O)cc(-c4ccc(F)cc4)cn23)c1`, the Potency was 6.51 µM (active).

Take `O=C1/C(=C\c2ccccc2Cl)SC(=S)N1CCC(=O)N1CCCc2ccccc21`: the Potency is 14.6 µM (active).

As for `COc1cc2c(cc1OC)CC(=O)N(CCCN(C)C[C@H]1Cc3cc(OC)c(OC)cc31)CC2`, the Potency result is “inactive”.

As for `Cc1ccc(-n2ncc3c(=O)[nH]cnc32)c(C)c1`, the Potency result is “inactive”.

With `Cc1ccc(C=O)cc1Cl`, the Potency entry is “inactive”.

For the compound `COC(=O)Nc1nc2ccc(Sc3ccccc3)cc2[nH]1`, the Potency was 517 nM (active) and 286 nM (active).

`Cc1oc2ncn(CC(C)C)c(=O)c2c1C(=O)N1CCN(c2ccccc2F)CC1`: the Potency result was “inactive”.

Turning to `CC1(NC(=O)CCS(=O)(=O)c2ccc(Cl)cc2)CCS(=O)(=O)C1` (stereo not drawn), the Potency result is “inactive”.

In the case of `Cc1nc2ccccc2c(=O)n1CCCn1ccnc1`, the Potency result was “inactive”.

For the compound `CN(C)S(=O)(=O)c1ccc(C(=O)NCC2(N3CCOCC3)CCCCC2)cc1`, the Potency entry is “inactive”.

Turning to `Cc1cccc(NC(=O)C(C)SCc2ccccc2)c1` (stereo not drawn), the Potency result was “inactive”.

Take `CCOCCCNc1nc(-c2ccccc2)nc2ccccc12`: the Potency is 14.6 µM (active).

Consider `CC(=O)Nc1ccc(S(=O)(=O)NC2(C(F)(F)F)C(=O)Nc3c2c(=O)[nH]c(=O)n3Cc2ccccc2)cc1` (stereo not drawn), for which the Potency result is “inactive”.

As for `Cc1ccc(S(=O)(=O)C2C(=O)NC3(C)CC2c2ccccc2O3)cc1` (stereo not drawn), the Potency entry was “inactive”.

For `c1ccc(-c2cnc(CN3CCN(c4ccccc4)CC3)o2)cc1`, the Potency result is “inactive”.

Take `CCC(=O)Nc1ccc2c(c1)nc(CCN1CCN(c3ccccn3)CC1)n2C`: the Potency result is “inactive”.

Regarding `CCOc1ccc(CN(C)C(=O)c2ccc(=O)[nH]c2)cc1`, the Potency result is “inactive”.

As to `COc1ccc(-c2nc3ccccc3c(=O)n2CCc2ccc(O)cc2)cc1`, the Potency is 9.2 µM (active).

Regarding `CCNS(=O)(=O)c1ccc(NC(=O)CSc2nc(-c3ccco3)cc(C(F)(F)F)n2)cc1`, the Potency is 7.31 µM (active).

On to `O=C1CCNCCN1[C@H](CO)Cc1ccccc1`, for which the Potency entry was “inactive”.

Turning to `CC(NC(=O)COC(=O)c1ccc(Cl)cc1O)c1ccc(F)cc1` (stereo not drawn), the Potency entry is “inactive”.

Regarding `CC(=O)c1cccc(CN2CCC(CO)(Cc3ccccc3)CC2)c1`, the Potency result is “inactive”.

For the compound `Cc1nc2ccccc2c(=O)n1-c1ccc(NS(=O)(=O)c2ccc(F)cc2F)cc1`, the Potency result is “inactive”.
